This note sets out measurements from PubChem BioAssay (Tox21).

Experiment [1] can be described thus: qHTS assay to identify small molecule antagonists of the glucocorticoid receptor (GR) signaling pathway - cell viability counter screen (AID 720693). Note: nearly all actives have a fitted effect of over 55% in size.
A short description of experiment [2]: qHTS assay for identifying genotoxic compounds that show differential cytotoxicity against isogenic chicken DT40 cell lines with known DNA damage response pathways - wild type cell line (AID 743012). Note: nearly all actives have a fitted effect of over 60% in size. The method in brief: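 First, wild type DT40 cells were plated at 300 per well and equilibrated about 0.5 h at 37 C/5% CO2. Next, compounds in DMSO were added and exposure lasted 40 h. Finally, CellTiter-Glo was added for 30 min at room temperature and luminescence recorded.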

Experiment [3] is described as follows: qHTS assay for identifying genotoxic compounds that show differential cytotoxicity against isogenic chicken DT40 cell lines with known DNA damage response pathways - Rev3 mutant cell line (AID 743014). Note: nearly all actives have a fitted effect of over 55% in size.
Experiment [4] in a line: qHTS assay for identifying genotoxic compounds that show differential cytotoxicity against isogenic chicken DT40 cell lines with known DNA damage response pathways - Rad54/Ku70 mutant cell line (AID 743015). Note: nearly all actives have a fitted effect of over 60% in size. Background: In qHTS, concentration-response curves come from the screen itself.
Experiment [5] in a line: qHTS assay to identify small molecule antagonists of the androgen receptor (AR) signaling pathway - cell viability counter screen (AID 743033; note: nearly all actives have a fitted effect of over 45% in size).
The nature of experiment [6]: qHTS assay to identify small molecule antagonists of the androgen receptor (AR) signaling pathway using the MDA cell line - cell viability counter screen (AID 743041; note: nearly all actives have a fitted effect of over 45% in size). The method in brief: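 R1881-driven MDA-kb2 AR-luc cells, 3,000/well, were dosed with library compounds for 16 h; cell health came from CellTiter-Fluor fluorescence in the reporter wells.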

Each structure is given as a SMILES string. Inconclusive results are not listed. The source made the active and inactive calls. Calls come from the whole dose curve; as a rule, active = well fitted curve in the direction sought with a large enough effect in the repeat runs; inconclusive = weak or mixed curves; inactive = no such curve, though single readings can be large; an effect the other way counts as inactive or inconclusive. Starred links: 1 amine or outer side, 2 acyl side, 3 side chain; linkers in the order of their positions; H or OH if unused. Positions of bridges follow the written chain, without caps; N, C: chain ends. Non-standard residues stand in square brackets, D forms with d. Residues, ends and D or L forms follow the SMILES beside them. *: point of attachment. X5 = NC1=N[C@@H]([C@H](N[*:1])C(=O)[*:2])C[C@H](O)N1; ΔAla(Z-3-ureido) = NC(=O)N/C=C(\N)C(=O)O; β3hOrn = NCCC[C@H](N)CC(=O)*; Dap = NC[C@H](N)C(=O)O
Potency is the fitted concentration of half-maximal effect.

Consider `CCC(C)[C@@H](N)C(=O)O` (stereo partly specified), for which the Potency result in experiment [1], in experiment [2], in experiment [3], in experiment [4], in experiment [5] and in experiment [6] was “inactive” throughout.

Regarding `Nc1nc2[nH]cc(CCc3ccc(C(=O)N[C@@H](CCC(=O)O)C(=O)O)cc3)c2c(=O)[nH]1`, the Potency result in experiment [1], in experiment [5] and in experiment [6] was “inactive” throughout. For the same compound, the Potency in experiment [2] was 0.0266 µM (active); in experiment [3], 0.0119 µM (active); in experiment [4] it was 0.0106 µM (active).

`CCCC(=O)O[C@]1(C(=O)COC(C)=O)CC[C@H]2[C@@H]3C[C@H](F)C4=CC(=O)C=C[C@]4(C)[C@@]3(F)[C@@H](O)C[C@@]21C`: the Potency entry in experiment [1], in experiment [5] and in experiment [6] was “inactive” throughout. For the same compound, the Potency is 26.6 µM (active) in experiment [2], 29.8 µM (active) in experiment [3] and 29.8 µM (active) in experiment [4].

Consider `Cc1c(N)nc(C(CC(N)=O)NCC(N)C(N)=O)nc1C(=O)NC(C(=O)NC(C)C(O)C(C)C(=O)NC(C(=O)NCCc1nc(-c2nc(C(=O)NCCCN[C@@H](C)c3ccccc3)cs2)cs1)C(C)O)C(O[C@@H]1O[C@@H](CO)[C@@H](O)[C@H](O)[C@@H]1O[C@H]1O[C@H](CO)[C@@H](O)[C@H](OC(N)=O)[C@@H]1O)c1cnc[nH]1` (stereo partly specified), for which the Potency result in experiment [1], in experiment [5] and in experiment [6] was “inactive” in each case. Further, the values for the Potency in experiment [2], in experiment [3] and in experiment [4] were 1.19 µM (active), 0.944 µM (active) and 0.0531 µM (active), respectively.

As to `Nc1ncnc2c1ncn2CCOCP(=O)(O)O`, the Potency entry in experiment [1], in experiment [2], in experiment [3], in experiment [4], in experiment [5] and in experiment [6] was “inactive” each time.

Consider `N=C(N)c1ccc(OCCCOc2ccc(C(=N)N)cc2Br)c(Br)c1`, for which the Potency entry in experiment [1], in experiment [5] and in experiment [6] was “inactive” in each case. Also, the Potency was 5.96 µM (active) in experiment [2], 8.41 µM (active) in experiment [3] and 6.68 µM (active) in experiment [4].

`CO[C@H]1O[C@@H]2O[C@@]3(C)CC[C@H]4[C@H](C)CC[C@@H]([C@H]1C)[C@@]24OO3`: the Potency entry in experiment [1], in experiment [5] and in experiment [6] was “inactive” in each case. Moreover, the Potency was 1.19 µM (active) in experiment [2], 1.68 µM (active) in experiment [3] and 0.668 µM (active) in experiment [4].

Regarding `CO/N=C(\C(=O)N[C@@H]1C(=O)N2C(C(=O)O)=CCS[C@H]12)c1csc(N)n1`, the Potency result in experiment [1], in experiment [2], in experiment [3], in experiment [4], in experiment [5] and in experiment [6] was “inactive” throughout.

In the case of `CCNC(=O)[C@@H]1CCCN1C(=O)[C@H](CCCN=C(N)N)NC(=O)[C@H](CC(C)C)NC(=O)[C@@H](Cc1c[nH]c2ccccc12)NC(=O)[C@H](Cc1ccc(O)cc1)NC(=O)[C@H](CO)NC(=O)[C@H](Cc1c[nH]c2ccccc12)NC(=O)[C@H](Cc1cnc[nH]1)NC(=O)[C@@H]1CCC(=O)N1`, the Potency in experiment [1] was 19 µM (active); in experiment [2], 0.841 µM (active); in experiment [3], 1.19 µM (active); in experiment [4] it was 1.06 µM (active); in experiment [5] it was 23.9 µM (active); in experiment [6], 11.9 µM (active).

Consider `C[C@]12CC[C@@H]3c4ccc(O)cc4CC[C@H]3[C@@H]1CC[C@@H]2OP(=O)(O)O`, for which the Potency result in experiment [1], in experiment [2], in experiment [3], in experiment [4], in experiment [5] and in experiment [6] was “inactive” each time.

Take `CN(C(=O)CO)c1c(I)c(C(=O)NCC(O)CO)c(I)c(C(=O)NCC(O)CO)c1I` (stereo unspecified): the Potency result in experiment [1], in experiment [2], in experiment [3], in experiment [4], in experiment [5] and in experiment [6] was “inactive” each time.

On to `NCCC[C@H](N)CC(=O)N[C@H]1CNC(=O)[C@H]([C@H]2C[C@H](O)NC(N)=N2)NC(=O)/C(=C/NC(N)=O)NC(=O)[C@H](CO)NC(=O)[C@H](CO)NC1=O` (β3hOrn-[Dap]SS[ΔAla(Z-3-ureido)][X5]; lactam 1-C), for which the Potency entry in experiment [1], in experiment [2], in experiment [3], in experiment [4], in experiment [5] and in experiment [6] was “inactive” throughout.

Take `Cc1onc(-c2ccccc2)c1C(=O)N[C@@H]1C(=O)N2[C@@H]1SC(C)(C)[C@@H]2C(=O)O`: the Potency result in experiment [1], in experiment [2], in experiment [3], in experiment [4], in experiment [5] and in experiment [6] was “inactive” in each case.

For the compound `NC(=O)OCC(O)COc1ccc(Cl)cc1` (stereo unspecified), the Potency result in experiment [1], in experiment [2], in experiment [3], in experiment [4], in experiment [5] and in experiment [6] was “inactive” in each case.

For the compound `c1ccc2c(CCC3CCNCC3)c[nH]c2c1`, the Potency result in experiment [1], in experiment [5] and in experiment [6] was “inactive” each time. The Potency in experiment [2] was 13.3 µM (active); in experiment [3], 29.8 µM (active); in experiment [4] it was 26.6 µM (active).

Take `CO[C@H]1[C@@H](O)[C@H](N)[C@@H](O[C@H]2O[C@H]([C@H](C)N)CC[C@H]2N)[C@H](O)[C@@H]1N(C)C(=O)CN`: the Potency entry in experiment [1], in experiment [2], in experiment [3], in experiment [4], in experiment [5] and in experiment [6] was “inactive” each time.

As to `CCOc1cc(-c2nccc3cc(OC)c(OC)cc23)cc(OCC)c1OCC`, the Potency result in experiment [1], in experiment [5] and in experiment [6] was “inactive” in each case. Further, the Potency in experiment [2] was 4.22 µM (active); in experiment [3], 6.68 µM (active); in experiment [4], 8.41 µM (active).

On to `CC1=C(/C=C/C(C)=C/C=C/C(C)=C/C(=O)Oc2c(C)c(C)c3c(c2C)CC[C@@](C)(CCC[C@H](C)CCC[C@H](C)CCCC(C)C)O3)C(C)(C)CCC1`, for which the Potency entry in experiment [1], in experiment [2], in experiment [3], in experiment [4], in experiment [5] and in experiment [6] was “inactive” in each case.

Take `COc1ccc(CC2c3cc(OC)c(OC)cc3CC[N+]2(C)CCC(=O)OCCCCCOC(=O)CC[N+]2(C)CCc3cc(OC)c(OC)cc3C2Cc2ccc(OC)c(OC)c2)cc1OC` (stereo unspecified): the Potency entry in experiment [1], in experiment [2], in experiment [3], in experiment [4], in experiment [5] and in experiment [6] was “inactive” in each case.

As for `NCCCC[C@H](NC(=O)[C@@H]1CCCN1C(=O)[C@@H]1CSSC[C@H](N)C(=O)N[C@@H](Cc2ccccc2)C(=O)N[C@@H](Cc2ccccc2)C(=O)N[C@@H](CCC(N)=O)C(=O)N[C@@H](CC(N)=O)C(=O)N1)C(=O)NCC(N)=O`, the Potency entry in experiment [1], in experiment [2], in experiment [3], in experiment [4], in experiment [5] and in experiment [6] was “inactive” each time.

Take `CCCCCCCCCCCCCCCCCC(=O)OCC(C)O` (stereo unspecified): the Potency result in experiment [1], in experiment [2], in experiment [3], in experiment [4] and in experiment [5] was “inactive” throughout. The Potency in experiment [6] is 26.6 µM (active).
